Reference: PubChem BioAssay (NCATS)
Records with an inconclusive call do not appear. Active and inactive are the calls of the source. Unless noted, calls come from the whole dose curve.

Experiments:
[1] = qHTS for Inhibitors of the Functional Ribonucleoprotein Complex (vRNP) of Lassa (LASV) Arenavirus: LASV Primary Screen - GLuc reporter signal (AID 1347082; calls by dose curve; tested in HEK293 reporter line; note: nearly all actives have a fitted effect of over 60% in size)
[2] = qHTS for Inhibitors of the Functional Ribonucleoprotein Complex (vRNP) of Lassa (LASV) Arenavirus: Viability assay - alamar blue signal for LASV Primary Screen (AID 1347083; calls by dose curve; tested in HEK293 reporter line; note: nearly all actives have a fitted effect of over 80% in size)
[3] = qHTS for Inhibitors of the Functional Ribonucleoprotein Complex (vRNP) of Lymphocytic Choriomeningitis Arenaviruses (LCMV): Viability assay - alamar blue signal for LCMV Primary Screen (AID 1347085; calls by dose curve; tested in HEK293 reporter line; note: nearly all actives have a fitted effect of over 80% in size)
[4] = target: Nucleoprotein (Lymphocytic choriomeningitis virus (strain Armstrong)) (UniProt P09992); test: qHTS for Inhibitors of the Functional Ribonucleoprotein Complex (vRNP) of Lymphocytic Choriomeningitis Arenaviruses (LCMV): LCMV Primary Screen - GLuc reporter signal (AID 1347086); note: nearly all actives have a fitted effect of over 70% in size
Sequence of Nucleoprotein (Lymphocytic choriomeningitis virus (strain Armstrong)) (P09992 whole entry, looked up): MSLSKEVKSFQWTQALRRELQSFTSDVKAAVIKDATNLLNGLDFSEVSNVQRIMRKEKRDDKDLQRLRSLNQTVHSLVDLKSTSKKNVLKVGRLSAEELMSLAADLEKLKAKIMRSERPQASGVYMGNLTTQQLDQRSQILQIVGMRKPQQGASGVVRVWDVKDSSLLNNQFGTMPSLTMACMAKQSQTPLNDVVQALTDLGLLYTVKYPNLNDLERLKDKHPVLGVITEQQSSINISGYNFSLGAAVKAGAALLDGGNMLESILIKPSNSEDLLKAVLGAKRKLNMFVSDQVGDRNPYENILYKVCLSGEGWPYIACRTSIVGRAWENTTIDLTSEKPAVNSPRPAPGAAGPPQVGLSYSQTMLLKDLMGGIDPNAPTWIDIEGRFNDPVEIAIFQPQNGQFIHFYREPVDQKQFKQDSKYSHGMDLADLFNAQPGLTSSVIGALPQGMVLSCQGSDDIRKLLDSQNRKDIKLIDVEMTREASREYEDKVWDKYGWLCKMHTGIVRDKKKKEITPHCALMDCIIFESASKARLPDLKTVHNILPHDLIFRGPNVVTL
% is set by controls: 0 for no effect and ±100 for the full control effect.
Note: series mostly up to about 57 µM.

CCN(Cc1ccncc1)C(=O)C(CO)c1ccccc1 (stereo unspecified)
inactive: Potency [1] | Potency [2] | Potency [3] | Potency [4]

CC1(C)O[C@@H]2C[C@H]3[C@@H]4C[C@H](F)C5=CC(=O)C=C[C@]5(C)[C@@]4(F)[C@@H](O)C[C@]3(C)[C@]2(C(=O)CO)O1
inactive: Potency [1] | Potency [2] | Potency [3] | Potency [4]

CN1CCN(c2c(F)cc3c(=O)c(C(=O)O)cn4c3c2SCC4)CC1
inactive: Potency [1] | Potency [2] | Potency [3] | Potency [4]

O=S(=O)(O)c1ccc2nc(-c3ccccc3)[nH]c2c1
inactive: Potency [1] | Potency [2] | Potency [3] | Potency [4]

C/C=C/C=N/NC(=O)c1ccncc1
inactive: Potency [1] | Potency [2] | Potency [3] | Potency [4]

CCOC(=O)c1cnc2c(cnn2CC)c1NN=C(C)C
inactive: Potency [1] | Potency [2] | Potency [3] | Potency [4]

OCc1cccnc1
inactive: Potency [1] | Potency [2] | Potency [3] | Potency [4]

N=C(N)N1CCc2ccccc2C1
inactive: activity change, negative = inhibition [1] -8.85% [at 5.82 µM] | activity change, negative = reduced viability [2] -0.684% [at 5.82 µM] | activity change, negative = lower viability [3] -9.02% [at 5.82 µM] | activity change, negative = inhibition [4] -2.35% [at 5.82 µM]

Cc1ccc(-c2ncc(Cl)cc2-c2ccc(S(C)(=O)=O)cc2)cn1
inactive: Potency [1] | Potency [2] | Potency [3] | Potency [4]
